Laboratory results as given in PubChem BioAssay (NCATS).
Values joined by “and” are separate entries in the source; they are usually repeats but may differ in a detail not shown here. Identical values can stand only once. Results filed as inconclusive are left out. Active and inactive are the calls of the source. Unless noted, no rule for the calls is given here.

Assays:
[1] = qHTS profiling of the MIPE4 collection as inhibitors of Plasmodium falciparum (3D7) proliferation (AID 743344);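 also: scaled between DMSO vehicle wells and 0.29 µM artemisinin as full inhibition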; conditions: P. falciparum 3D7 in erythrocytes, SYBR Green DNA fluorescence, 72 h; at 28.5 µM unless noted
How it was run: (§1)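 Parasite DNA was quantified by SYBR Green I fluorescence (ex 485, em 535 nm) after overnight lysis in saponin/Triton buffer at room temperature. Cultures at 0.3% parasitemia and 2.5% hematocrit were first exposed to compound for 72 h at 37 C; signals were normalised to artemisinin (0.29 uM) and vehicle wells.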

[2] = qHTS profiling of the MIPE4 collection as inhibitors of Plasmodium falciparum (DD2) proliferation (AID 743345); conditions: P. falciparum Dd2 in erythrocytes, SYBR Green DNA, 72 h; at 28.5 µM unless noted
How it was run: as §1

[3] = qHTS profiling of the MIPE4 collection as inhibitors of Plasmodium falciparum (DD2) proliferation (Rep 2) (AID 743346); conditions: P. falciparum Dd2 in erythrocytes, SYBR Green DNA, 72 h; at 28.5 µM unless noted
How it was run: as §1

[4] = qHTS profiling of the MIPE4 collection as inhibitors of Plasmodium falciparum (HB3) proliferation (AID 743347);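 also: plate controls were DMSO vehicle wells for no effect and artemisinin wells for full effect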; conditions: P. falciparum HB3 in erythrocytes, SYBR Green DNA, 72 h; at 28.5 µM unless noted
How it was run: as §1

[5] = High-throughput drug toxicity screening in the BPDCN cell line Gen2.2 (AID 1224824); conditions: Gen2.2 BPDCN cells; at 45.8 µM (top of the series) unless noted;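 also: cells exposed to compounds for 48 h before reading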
How it was run: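 Gen2.2, 500 cells/well, phenol red-free RPMI/10% FBS/Pen-Strep; 48 h cpd, 37 °C/5% CO2; CTG lum, 15 min RT. Norm: DMSO = 100%, bortezomib 9.2 uM final = 0%.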

[6] = High-throughput drug toxicity screening in the BPDCN cell line Cal-1 (AID 1224825); conditions: Cal-1 BPDCN cell viability, qHTS; at 45.8 µM (top of the series) unless noted
How it was run: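 CellTiter-Glo luminescence after 48 h compound exposure; percent activity scaled with DMSO as 100% and bortezomib (9.2 uM final) as 0%. Cal-1 cells seeded at 500/well in RPMI, 10% FBS, no phenol red.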

[7] = qHTS assay for measurement of the activity of small molecule inhibitors on Zika virus induced Caspase-3 activity in human astrocytoma cells (AID 1224859; active = well fitted curve in the direction sought with a large enough effect; an effect the other way counts as inactive or inconclusive;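 also: plate controls were ZIKV-infected untreated cells for no effect and uninfected cells for full effect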)
How it was run: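 Luminescence read-out (Caspase-Glo 3/7, 30 min RT) of caspase activity in SNB-19 cells infected 6 h with ZIKV, 2 FFU/cell, after 1 h compound pretreatment; % inhibition from induction normalised to uninfected (0%) and infected (100%) wells.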

[8] = qHTS profiling for inhibitors of Plasmodium falciparum (3D7) proliferation (AID 743322);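 also: infected erythrocytes exposed to compound for 72 h before lysis; 100% = DMSO vehicle wells and 0% = 0.29 µM artemisinin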; conditions: P. falciparum 3D7 proliferation; at 28.7 µM (top of the series)
How it was run: as §1

[9] = qHTS profiling for inhibitors of Plasmodium falciparum (DD2) proliferation (AID 743323); conditions: lower = more inhibition; at 28.7 µM (top of the series)
How it was run: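 1536-well qHTS; infected RBCs 0.3% parasitemia/2.5% Hct final; cpd 72 h 37 C 5% CO2; lysis buffer + SYBR Green I, o/n RT dark; FI 485/535; norm. to 0.29 uM artemisinin and DMSO, plate-stack corrected.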

[10] = qHTS profiling for inhibitors of Plasmodium falciparum (HB3) proliferation (AID 743324; active = well fitted curve in the direction sought with a large enough effect; an effect the other way counts as inactive or inconclusive;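 also: 100% = DMSO vehicle wells and 0% = artemisinin-treated control wells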); conditions: Plasmodium falciparum HB3 blood-stage proliferation; at 28.7 µM (top of the series)
How it was run: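 SYBR Green fluorescence (485 ex/535 em) of lysed cultures, incubated overnight at room temperature in the dark, quantifies parasite DNA. Infected erythrocytes at 0.3% parasitemia and 2.5% hematocrit were exposed 72 h; values normalized to DMSO and 0.29 uM artemisinin controls.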

[11] = qHTS Assay for Identifying Gametocytocidal Compounds (AID 743244; active = well fitted curve in the direction sought with a large enough effect; an effect the other way counts as inactive or inconclusive;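 also: % is scaled to controls: 0 for no effect and ±100 for the full control effect; actives lower the fluorescent signal which means gametocytes are killed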); conditions: P. falciparum 3D7 stage III-V gametocytes, alamarBlue, 72 h; max response: stronger effect = lower value
How it was run: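 P. falciparum 3D7 stage III–V gametocytes (20,000 cells/well) were exposed to compounds for 72 h at 37 °C, 5% CO2. AlamarBlue was then added for 24 h; decreased resorufin fluorescence (Ex 525/Em 598 nm) indicated loss of viability.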

Row | SMILES | parasite growth, % of DMSO control [1] | parasite growth remaining, % of DMSO control (lower = more inhibition) [2] | parasite growth, % of control (lower = inhibition) [3] | growth, % of control [4] | cell viability, % of control (lower = more cytotoxic) [5] | viability (% of control) [6] | Potency [7] | remaining parasite growth % (stronger effect = lower value) [8] [%] | activity, percent of control [9] [%] | remaining proliferation (% of control), lower = more inhibition [10] [%] | max response [11]
1 | Cc1ccc(NC(=O)C2(c3ccc4c(c3)OC(F)(F)O4)CC2)nc1-c1cccc(C(=O)O)c1 | 7.25% | 6.69% | 7.61% | 5.22% | 8.23% | 6.82% | inactive | – | – | – | –
2 | O=C(C=Cc1cccc(S(=O)(=O)Nc2ccccc2)c1)NO | 4.9% [at 57.5 µM] | 6.53% [at 57.5 µM] | 18.3% [at 57.5 µM] | 8.45% [at 57.5 µM] | 8.69% [at 92.2 µM] | 3.98% [at 92.2 µM] | inactive | 0.201 | 0.981 | 0.6 | –
3 | CC(C)c1cc(C(=O)N2Cc3ccc(CN4CCN(C)CC4)cc3C2)c(O)cc1O | 5.55% | 7.69% | 9.28% | 2.52% | 29.3% | 15% | inactive | – | – | – | –
4 | CNC(=O)c1c(F)cccc1Nc1nc(Nc2cc3c(cc2OC)CCN3C(=O)CN(C)C)nc2[nH]ccc12 | 3.51% | 6.69% | 6.76% | 2.27% | 5.55% | 2.8% | inactive | – | – | – | –
5 | Cc1nc(N)ncc1-c1nc(N2CCOCC2)c2sc(C(C)(C)O)cc2n1 | 5.28% | 8.49% | 7.48% | 1.99% | 38.1% | 14% | inactive | – | – | – | –
6 | CCn1cc(-c2ccnc3[nH]c(-c4cccc(CN(C)C)c4)cc23)c(-c2ccc(NC(=O)N(C)C)cc2)n1 | 5% | 8.23% | 9.35% | 5.95% | 3.65% | 2.71% | inactive | – | – | – | –
7 | Cc1nc2ccc(CN(C)c3ccc(C(=O)N[C@@H](CCC(=O)O)C(=O)O)s3)cc2c(=O)[nH]1 | 211% | 106% | 54.1% | 424% | 185% | 32.8% | – | – | – | – | 16% (inactive) and -8.64% (inactive)
8 | COc1cccc(Nc2c(C(N)=O)cnc3c(C)cc(S(=O)(=O)c4cccc(C(=O)N(C)C)c4)cc23)c1 | 37.9% [at 9.64 µM] | 90.5% [at 9.64 µM] | 40% [at 9.64 µM] | 90% [at 9.64 µM] | 216% [at 23.2 µM] | 108% [at 23.2 µM] | inactive | – | – | – | –
9 | c1nc2nc(Nc3ccc(N4CCOCC4)cc3)nc(NC3CCCCC3)c2[nH]1 | 12.6% | 31.3% | 10.2% | 4.57% | 9.78% | 8.54% | inactive | 4.62 | 13.5 | -0.173 | –
